Results as given in PubChem BioAssay (NCI).
The panel holds about 83,000 compounds, 20% with a hit somewhere; the sample as a whole holds those more often.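 96-well plates, one dose, 48 hours. Percent growth reported; active if below 10.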 Unmarked numbers belong to inactive results. Activity calls are given as the source filed them.

Columns and labels:
Experiment in all cases: NCI-60 one-dose screen, 48 h (100 = growth as untreated, 0 = no growth, -100 = all killed)
Details in all cases: 10 µM
[1] = system: NCI-H23 lung
[2] = system: NCI-H226 lung
[3] = system: NCI-H322M lung
[4] = system: HOP-62 NSCLC
[5] = system: NCI-H460 lung
[6] = system: HOP-92 NSCLC
[7] = system: NCI-H522 lung
[8] = system: A549/ATCC NSCLC
[9] = system: 786-0 renal
[10] = system: COLO 205 colon

Row | Structure (SMILES) | growth [1] [%] | growth [2] [%] | growth [3] [%] | growth [4] [%] | growth [5] | growth [6] | growth [7] | growth [8] | growth [9] [%] | growth [10]
1 | O=C(O)c1ccc(CNc2ccc(C(=O)CCl)cc2)cc1 | 116 | 97.2 | 102 | 98.5 | 103% | 77.4% | -41.9% (active) | 94.9% | 109 | 97.3%
2 | CCCCCCCCCCCCCCCC(=O)N1CCN(C)CC1 | 85.1 | 106 | 71.3 | 89 | 68.6% | 31.7% | 17.1% | 95.5% | 86 | 68.6%
3 | COc1cc(-c2nc3ccc(C)cc3[nH]2)ccc1OCc1nnc(-c2ccc(CC(C)C)cc2)o1 | 93.2 | 86.9 | 97.2 | 90.6 | 90.8% | 79.4% | 97.4% | 93.5% | 90 | 103%
4 | CCOC(=O)Nc1ccc2c(c1)C(=O)N(CCOC)c1ccccc1O2 | 52 | 77.1 | 43 | 43 | 23% | 45% | 18.4% | 44.8% | 45.3 | 13%
5 | O=C(COCc1c(-c2ccccc2)no[n+]1[O-])Nc1nc(-c2ccc(Cl)cc2)cs1 | 93.6 | 90.4 | 104 | 96.5 | 106% | 86.8% | 81.1% | 105% | 120 | 113%
6 | O=C1c2cc(Cl)ccc2-c2c(O)cc(Cl)cc21 | 49.3 | 94 | 109 | 89.6 | 99.5% | 52.8% | 76.2% | 105% | 103 | 92%
7 | CCOC(=O)C(=O)Cc1cccnn1 | 101 | 95.2 | 109 | 103 | 116% | 86.1% | 97.2% | 97.5% | 96.4 | 102%
8 | C=CCOc1ccc2c(c1)CC[C@@H]1[C@@H]2CC[C@]2(C)C(=O)/C(=N/O)C[C@@H]12 | 60.1 | 76.2 | 50.9 | 56.7 | 64% | -5.15% (active) | 44.5% | 58.5% | 47.3 | 40.8%
9 | COc1cc(-c2c(C#N)c(N)n3c(nc4ccccc43)c2C#N)cc(Br)c1OC | 59.2 | 27.8 | 70.9 | 74.5 | 28.4% | -20.7% (active) | 39.8% | 4.73% (active) | 22.2 | 55.1%
10 | CCc1nn2c(-c3ccccc3)c(-c3cc(OC)c(OC)c(OC)c3)nc2s1 | 98.3 | 84.6 | 82.4 | 98.7 | 88.3% | 49.8% | 70.9% | 92.1% | 76.5 | 84.9%
11 | O=C(COc1ccc(-c2nc3ccccc3[nH]2)cc1)N=Nc1c(O)[nH]c2ccccc12 | 106 | 116 | 96.1 | 105 | 97.8% | 79.8% | 94% | 106% | 96.8 | 92.4%
12 | C=CCN1C(=O)/C(=C\c2ccc3c(c2)CCC3)SC1=S | 90.3 | 96.7 | 106 | 76.3 | 107% | 91.5% | -22.1% (active) | 105% | 104 | 109%
13 | COc1ccc(C2=NNC(c3sc(Cl)nc3Cl)C2)cc1 (stereo not given) | 93.7 | 54.4 | 90.3 | 72.5 | 103% | 75.2% | 9.05% (active) | 94.7% | 99.2 | 63.1%
14 | Nc1nc2c(nnn2C2CC(O)C(CO)O2)c(=O)[nH]1 (stereo not given) | 45 | 50 | 52 | 69 | 54.3% | 43.7% | 24.4% | 76.2% | 50.7 | 11.9%
15 | CCCCCCCCCCN=C(c1ccc(N(C)C)cc1)c1ccc(N(C)C)cc1 | 27.8 | 57.6 | 44.6 | 29.4 | 12.1% | 47.9% | 2.43% (active) | 30.5% | 48.8 | 6.54% (active)
16 | Clc1cc(Cl)c(Cl)c(-c2nc(-c3cccnc3)cs2)c1 | 94.8 | 90.9 | 99.2 | 114 | 92.2% | 79.7% | -51% (active) | 78.9% | 99.1 | 57.1%
17 | CCCCc1ccc(NC(=O)N(CCCl)N=O)cc1 | 109 | 91.2 | 96.8 | 90.8 | 102% | 105% | 97% | 102% | 94.2 | 101%
18 | CCCCC(=O)N(c1ccc(Nc2c3ccccc3nc3cc([N+](=O)[O-])ccc23)cc1)S(C)(=O)=O | 81.8 | 71.3 | 82.1 | 56 | 14% | 39.2% | 50.7% | 34% | 74.3 | 88.1%
19 | COc1ccc(S(=O)(=O)Nc2cc(/C=C\c3cc(OC)c(OC)c(OC)c3)ccc2OC)cc1 | 27.6 | 11.8 | 23.8 | 48.7 | 5.27% (active) | 12.7% | -27.9% (active) | 18% | 19 | -59.2% (active)
20 | C[C@]12CC[C@H]3[C@@H](CC=C4C[C@@H](O)CC[C@@]43C)[C@@H]1CC[C@@H]2C(=O)C/C=N/O | 86.6 | 107 | 88.5 | 76.8 | 97.9% | 54.9% | 79.4% | 89.5% | 90.8 | 101%
21 | COc1cc(-c2nc(-c3nnc(-c4cccnc4)o3)c3ccccn23)cc(OC)c1OC | 101 | 86 | 101 | 102 | 109% | 100% | 94.7% | 93.9% | 89.1 | 119%
22 | Cc1ccc2c3c(cccc13)-c1ccccc1C2=O | 86.5 | 91.1 | 92.4 | 93.6 | 96.2% | 108% | 67.1% | 81.8% | 99.4 | 93.9%
23 | Oc1cc(O)c(Br)cc1Br | 110 | 103 | 91.8 | 105 | 108% | 85.4% | 88.8% | 98.9% | 93.1 | 101%
24 | CCN(CC)CCOC(=O)c1ccc(N=Nc2ccc(O)c(OC)c2)cc1 | 94.5 | 90.4 | 90.9 | 98.8 | 110% | 94.6% | 63.8% | 91.1% | 95.9 | 107%
